Measurements taken from PubChem BioAssay (NCI).
This is part of a sample that, as a whole, favours compounds with a hit. Of some 83,000 tested, about 20% had one in any assay.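 Interpretation: 100, growth as untreated; towards 0, rising growth inhibition; 0, no net growth; 0 to -100, cell death. Compounds scoring below 10 were considered active.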 A number with no mark means an inactive call.

These compounds were tested on ACHN renal (assay: NCI-60 one-dose screen, 48 h (100 = growth as untreated, 0 = no growth, -100 = all killed)). Conditions: 10 µM unless noted.
`CCN(C(C)=O)c1ccc([N+](=O)[O-])cc1` gave a growth of 113%.
Compound `O=S(=O)(c1ccc(NC(=S)NCc2cccnc2)cc1)N1CCCCC1` has a growth of 86.9%.
`O=S1(=O)c2ccccc2Oc2ccccc21` was tested, and the growth was 99.7%.
Compound `C/C(=N\N=C(/C)c1cccc([N+](=O)[O-])c1)c1cccc([N+](=O)[O-])c1` has a growth of 99.4%.
Work on `OC(CBr)CCBr` (configuration not stated) yielded a growth of 100%.
Compound `CC(=O)NC(CCc1ccc(Cl)c(Cl)c1)c1cccc(O)c(=O)c1` (configuration not stated) has a growth of 17.5%.
Work on `CCCCCCCCCCCCCCCCCC(=O)NCCNC(=O)CCCCCCCCCCCCCCCCC` yielded a growth of 86.2%.
`COC1CC(OC(=O)c2ccc([N+](=O)[O-])cc2)C(COC(=O)c2ccc([N+](=O)[O-])cc2)O1` (configuration not stated) was tested, and the growth was 112%.
Work on `CC(=O)NC(O)C(Cl)Cl` (configuration not stated) yielded a growth of 105%.
Work on `CC(=O)c1cccc(O)c1` yielded a growth of 103%.
For `C1C[S+]2CC[S+]1CC2`, the growth was 99.2%.
Compound `COC1OC(C(COC(C)=O)OC(C)=O)C(OC(C)=O)C(OC(C)=O)C1OC(C)=O` (configuration not stated) has a growth of 95.3%.
Compound `Cn1/c(=N\N=C\c2ccccc2OCCO)sc2ccccc21` has a growth of 92.5%.
Compound `CC(C)(N)CO[C@H]1C[C@H]2CC[C@@]1(C)C2(C)C` has a growth of 100%.
With `CCCC(=O)CC(=O)c1ccccc1` the growth was 105%.
`Cc1onc(-c2ccccc2Cl)c1C(=O)Cl` was tested, and the growth was 96.2%.
`COC1OC(C(O)C(O)CO)C(O)C(O)C1O` (configuration not stated) was tested, and the growth was 101%.
Compound `Cc1cc(=O)n(Nc2ccccc2)c(O)c1C#N` has a growth of 104%.
For `ClCC(Cl)C1CCC(Cl)C(Cl)C1` (configuration not stated), the growth was 99.3%.
In the case of `C=CCC(O)C=C` (configuration not stated), the growth is reported as 100%.
`CCOC(=O)c1ccc(Nc2sc(C(=O)c3ccc(Br)cc3)c(N)c2C#N)cc1` showed a growth of 44%.
`CNc1ccccc1C(=O)N/N=C/C=C/c1ccccc1` showed a growth of 58.2%.
`CC(C)=CCC[C@@H](C)[C@H]1CC[C@@]2(C)C3=C(CC[C@]12C)[C@@]1(C)CC[C@H](O)C(C)(C)[C@@H]1CC3` gave a growth of 101%.
In the case of `Cc1[nH]nc(C(N)=O)c1[N+](=O)[O-]`, the growth is reported as 99.3%.
`CC(O)C(F)(F)C(F)(F)C(F)(F)F` (configuration not stated) gave a growth of 93.8%.
`CC1(C)CCC(C)(C)NC(=S)N1` showed a growth of 104%.
For `CCOC(=O)CNC`, the growth was 91.1%.
`CCCCNc1ccc(-c2ccc(NCCCC)cc2)cc1` gave a growth of 71.1%.
`O=S(=O)(O)c1ccc(O)c(C2CCCCC2)c1` was tested, and the growth was 105%.
In the case of `C1=NCCc2ccccc21`, the growth is reported as 101%.
For `C=CC1=NC(C)(C)CC(C)O1` (configuration not stated), the growth was 101%.
Compound `Cc1ccc(NC(=S)N2CCOCC2)cc1C` has a growth of 99.2%.
`COC(=O)c1cccc([N+](=O)[O-])c1` gave a growth of 109%.
In the case of `CCN(CC)CCN1CNC(=S)NC1`, the growth is reported as 102%.
Compound `COc1cc2c(c(OC)c1OC)-c1ccc(SC)c(=O)cc1[C@@H](NC1OC(CO)C(O)C(O)C1O)CC2` (some centres not stated) has a growth of 27.2%.
Compound `CCOC(C=O)OCC` has a growth of 112%.
`CCOC(=O)CSCCC#N` was tested, and the growth was 95.2%.
